Laboratory results as given in PubChem BioAssay AID463173 (ICCB-Longwood Screening Facility, Harvard Medical School, 2010).
Out of some 52,000 compounds screened, about 4,300 (8.3%) were called active. The full list was thinned out, with actives kept by preference. Unmarked numbers belong to inactive results. No stated cut-off is given here; in the data, active means survival mostly below about 52% (no sharp cut-off); inactive means mostly above about 56%.

These compounds were tested on DeltatarO mutant (assay: S. aureus survival, RN4220 and DeltatarO strains – OD600, teichoic acid synthesis inhibitors, primary screen (AID 463173)). Settings: S. aureus RN4220 wild type/DeltatarO growth, OD600, 18 h, stronger effect = lower value, screened at 18.75 µg/mL (by protocol).
`Cc1ccc(NC(=O)CSc2nnc(C)s2)c(C)c1` showed a survival of 67%.
With `COc1cccc(OCC(=O)NC2CC(=O)N(c3cccc(OC)c3)C2)c1` (stereo not drawn) the survival was 106%.
`NC(=O)CN1CCN(Cc2ccc3c(c2)OCO3)CC1` gave a survival of 76%.
For `COc1ccc(CC(=O)NCCc2csc(-c3cccc(C)c3)n2)cc1`, the survival was 68%.
In the case of `Cc1nc2nc(SCC(=O)NCCc3ccc(Cl)cc3)nn2c(C)c1Cc1ccccc1`, the survival is reported as 46% (active).
Compound `COc1ccccc1CNC(=O)CSc1ncc(S(=O)(=O)c2ccc(C)c(Cl)c2)c(=O)[nH]1` has a survival of 124%.
In the case of `CSc1nc2sc3c(c2c(=O)n1-c1ccccc1)CCC(C(C)(C)C)C3` (stereo not drawn), the survival is reported as 18% (active).
`CCOC(=O)c1ccc(NC(=O)c2nc(SC(C)C)ncc2Cl)cc1` was tested, and the survival was 107%.
For `CCOC(=O)C1CCN(C(=O)CSc2n[nH]c(-c3ccccc3)n2)CC1`, the survival was 97%.
In the case of `COc1ccc(C(=O)Nc2ccccc2-c2nc3ccccc3s2)c(OC)c1`, the survival is reported as 102%.
With `O=C(NC1CCCCC1)c1ccc(Cn2c(SCc3ccc(F)cc3)nc3cccnc32)cc1` the survival was 32% (active).
Compound `CCCOc1ccc(C(=O)NCC(c2ccc(OC)cc2)N2CCCCC2)cc1` (stereo not drawn) has a survival of 84%.
With `CCOC(=O)c1cc(OC(=O)c2ccc(OC)c(OC)c2)n(-c2ccccc2)n1` the survival was 67%.
Work on `COc1cccc(CN(Cc2ccco2)C(c2ccc(OC)c(OC)c2)c2nnnn2Cc2ccccc2)c1` (stereo not drawn) yielded a survival of 67%.
In the case of `CCCCN(Cc1cc2cc(C)ccc2[nH]c1=O)C(=O)c1cccc(Cl)c1`, the survival is reported as 72%.
With `CC(=O)Nc1c(C(=O)Nc2cccc(C)c2)nnn1-c1ccc(C)cc1` the survival was 69% (active).
`Cc1cc2c(cc1C)C(C)CC(C)(C)N2` (stereo not drawn) showed a survival of 94%.
Work on `CCOc1ccc(C(=O)Nc2ccc3nc(N(CC)CC)cc(C)c3c2)cc1` yielded a survival of 70%.
`O=C(Nc1c2c(nn1-c1ccc(Cl)cc1)CS(=O)(=O)C2)c1cccc(F)c1` was tested, and the survival was 55%.
`Cc1cccc(N2CCN(Cc3nnc(-c4ccccc4C)o3)CC2C)c1` (stereo not drawn) was tested, and the survival was 33% (active).
With `Cc1ccc(N2CCN(C(=O)c3ccc4c(Cl)c5c(nc4c3)CCCC5)CC2)c(C)c1` the survival was 88%.
Work on `COc1ccc2c(Sc3ccccc3)c(C(=O)N3CCC(C)CC3)[nH]c2c1` yielded a survival of 69%.
Compound `O=C(NCc1ccc2c(c1)OCO2)c1ccc2c(c1)N(Cc1cccc(Cl)c1)C(=O)c1ccccc1S2` has a survival of 84%.
With `CCSC(=C(C#N)C#N)c1cc2c([nH]1)CCCC2` the survival was 45% (active).
For `COc1ccc(NC(=O)C2Cc3ccccc3CN2S(=O)(=O)c2ccccc2)cc1OC` (stereo not drawn), the survival was 94%.
`Cc1ccc2nc3sc(C(=O)Nc4ccc(F)cc4)cc3cc2c1` was tested, and the survival was 37% (active).
Work on `Cc1cccc(C(=O)NCCc2nc3ccccc3n2Cc2ccc(Cl)cc2)c1` yielded a survival of 79%.
With `Cc1cc(CN2CCN(c3ccc(F)cc3)CC2)cs1` the survival was 69%.
`O=C(COc1ccccc1)Nc1ccc(S(=O)(=O)N(Cc2ccccc2)c2ccccc2)cc1` showed a survival of 61%.
`Cc1ccc(C)c(Cn2cc(CCC(=O)NC3CCCCC3)c3ccccc32)c1` was tested, and the survival was 86%.
Work on `CC(=O)c1ccc(NC(=O)C2CCC(CNS(=O)(=O)c3ccc(Br)s3)CC2)cc1` (stereo not drawn) yielded a survival of 69%.
For `O=C(NCCc1ccc(Cl)cc1)c1ccc2c(c1)N(Cc1ccccc1F)C(=O)c1ccccc1S2(=O)=O`, the survival was 79%.
For `COc1ccc(-n2c(SCc3nc(-c4ccc(C)cc4)no3)nnc2-c2ccccc2)cc1`, the survival was 60%.
For `CCCCN1C(=O)CN(C2CCCCCC2)C(=O)C1c1ccc(OCCC)c(OC)c1` (stereo not drawn), the survival was 66%.
With `COc1ccc(-c2cc(C)no2)cc1S(=O)(=O)N1CC(C)Oc2ccccc21` (stereo not drawn) the survival was -5% (active).
With `CCOC(=O)c1c(-c2cccs2)csc1NC(=O)C(F)(F)F` the survival was 70%.
With `Cc1sc(NC(=O)COc2ccc(C(C)(C)C)cc2)c(C(=O)OC(C)C)c1C` the survival was 10% (active).
`Cc1ccc(CNC(=O)c2cnn3c(C)c(Cc4c(F)cccc4Cl)c(C)nc23)cc1` gave a survival of 70%.
For `COc1ccc(C(=O)Nc2ccc(N3CCOCC3)c(C(F)(F)F)c2)cc1OC`, the survival was 91%.
For `Cc1ccc(NC(=O)c2cc(-c3ccc(Br)s3)nc3ccccc23)cc1F`, the survival was 59%.
`Cc1ccc(-n2nc3c(=O)n(CCCC(=O)NCc4ccccc4C)nc(C)c3c2C)cc1` was tested, and the survival was 120%.
With `O=C(CCc1nc2cccnc2n1Cc1ccccc1)NCc1cccc(Cl)c1` the survival was 51% (active).
`Cc1cc(F)ccc1NC1(c2ccccc2)C(=O)c2ccccc2C1=O` gave a survival of 79%.
Compound `COc1ccc(C)cc1NC(=O)CN1C(=O)COc2ccc(S(=O)(=O)N3CCC(C)CC3)cc21` has a survival of 69%.
Work on `Cc1ccc(NC(=O)Cn2ncn3c(cc4ccccc43)c2=O)cc1C` yielded a survival of 73%.
In the case of `O=C(CSc1ncc(-c2ccccc2)[nH]1)Nc1cccc(Br)c1`, the survival is reported as 9% (active).
In the case of `CC(=O)NCCNC(=O)CCCc1nnc2n(C)c(=O)c3sccc3n12`, the survival is reported as 93%.
`CCC(C)NC(=O)c1cc2n(n1)CCCN(Cc1ccc(C)cc1)C2=O` (stereo not drawn) was tested, and the survival was 74%.
With `CCOc1ccc(S(=O)(=O)NCCc2sc3nc(-c4ccc(C)cc4)nn3c2C)cc1` the survival was 109%.
Work on `Cc1ccc(S(=O)(=O)c2nnn3c2nc(N2CCCCC2)c2sccc23)cc1` yielded a survival of 104%.
Work on `O=C(O)Cc1ccc(NC2(c3ccccc3)C(=O)c3ccccc3C2=O)cc1` yielded a survival of 73%.
Compound `COc1ccc(CCN2C(=O)CN(C3CCCCCC3)C(=O)C2c2ccc(C)cc2)cc1OC` (stereo not drawn) has a survival of 92%.
`Cc1nn(-c2ccccc2)c(-n2cccc2)c1C(=O)NCCc1ccc(Cl)cc1` was tested, and the survival was 4% (active).
`Cc1ccc(/C=C/c2nc3ccccc3n2S(=O)(=O)c2cccc(Cl)c2)cc1` was tested, and the survival was 77%.
`Cc1nc2cc(-c3cccc(F)c3)nn2c(C)c1CCC(=O)N1CCN(c2ccc(F)cc2)CC1` gave a survival of 56%.
With `Cc1ccccc1-c1nc(CNC(=O)Nc2ccccc2)c(C)o1` the survival was 89%.
Work on `Cc1ccc(N(C)C(=O)CC(C)S(=O)(=O)c2ccc3c(c2)NC(=O)CO3)cc1` (stereo not drawn) yielded a survival of 120%.
`Cc1ccc(OCCCn2c(CCNC(=O)C3CCCCC3)nc3ccccc32)c(C)c1` was tested, and the survival was 64%.
In the case of `Cc1cc(C)cc(NC(=O)c2cc(C)nc3c2c(C)nn3-c2ccccc2)c1`, the survival is reported as -5% (active).
`CC1CCCN(Cc2c(O)ccc3c(=O)c(Oc4ccccc4Cl)c(C(F)(F)F)oc23)C1` (stereo not drawn) was tested, and the survival was 88%.
In the case of `COc1ccc(CCNC(=O)CCCn2nc(C)c3sc4ccccc4c3c2=O)cc1OC`, the survival is reported as 83%.
`Cc1ccc(CNC(=O)CN(c2cccc(C)c2C)S(=O)(=O)c2ccccc2)cc1` was tested, and the survival was 73%.
Work on `CCOC(=O)c1c(S(=O)(=O)N2CCCC(C(=O)Nc3cc(C)ccn3)C2)c(C)n(C)c1C` (stereo not drawn) yielded a survival of 83%.
